Activity calls are given as the source filed them.

A short description of test [1]: optical density shifts of acrAB sulA E. coli – strain DRC41, OD650, 48 h, E. coli filamentation inducer project, primary screen (AID 1152).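 Further: E. coli MC1000 strain DRC41 lacking acrAB efflux pump and sulA.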 The note with it: higher = more signal, called active from +8 up or from −8 down.
Test [2] is described as follows: probe aLefty1 binding on compound microarray – biochemical, small-molecule microarray, 635/667 nm fluorescence, primary screen (AID 1153).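 Further: score merges spot fluorescence with signal-to-noise ratio from the scanned slide images.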 The note with it: higher = more signal.
Test [3] in a line: plasmodial surface anion channel blockers, osmotic lysis – cell-based, P. falciparum Indochina, OD700, 1 h, primary screen (AID 1154). To be noted: P. falciparum Indochina infected RBC osmotic lysis, higher = more signal, called active from +8 up or from −8 down.
Test [4] in a line: plasmodial surface anion channel blockers, osmotic lysis – cell-based, P. falciparum Indochina, OD700, 2 h, primary screen (AID 1155).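 Further: lysis reports solute entry through the parasite surface anion channel PSAC.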 To be noted: P. falciparum Indochina infected erythrocytes, higher = more signal, called active from +8 up or from −8 down.
Test [5] in a line: changes in parasitized red cell lysis, either direction – P. falciparum Indochina, OD700, 3 h, PSAC antagonist project, primary screen (AID 1156). The note with it: P. falciparum-infected erythrocytes, osmotic lysis, higher = more signal, called active from +8 up or from −8 down.
Test [6] in a line: plasmodial surface anion channel blockers, osmotic lysis – cell-based, P. falciparum Indochina, OD700, 18 h, primary screen (AID 1157). The note with it: P. falciparum Indochina infected erythrocytes, osmotic lysis OD700, 18 h; higher = more signal, called active from +8 up or from −8 down.
Test [7] is described as follows: S6 kinase pathway phospho-S6 level changes – cell-based, A549, cytoblot, luminescence, serum-stimulated, primary screen (AID 1158).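 Further: serum-stimulated A549 lung adenocarcinoma cells; signal is phosphorylated S6 detected by cytoblot immunostaining with HRP secondary.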 The note with it: 5 h, higher = more signal.
For test [8], the target named is NADPH oxidase 2 (Homo sapiens) (UniProt P04839). In words: compounds shifting NOX2 Amplex Red fluorescence – cell-based, HEK293-NOX2, PMA-stimulated, NOX inhibitor project, primary screen (AID 1159). Further: test concentration not given here. The note with it: 45 min, higher = more signal, called active from +8 up or from −8 down.
Chain of NADPH oxidase 2 (Homo sapiens) (P04839 whole entry, looked up): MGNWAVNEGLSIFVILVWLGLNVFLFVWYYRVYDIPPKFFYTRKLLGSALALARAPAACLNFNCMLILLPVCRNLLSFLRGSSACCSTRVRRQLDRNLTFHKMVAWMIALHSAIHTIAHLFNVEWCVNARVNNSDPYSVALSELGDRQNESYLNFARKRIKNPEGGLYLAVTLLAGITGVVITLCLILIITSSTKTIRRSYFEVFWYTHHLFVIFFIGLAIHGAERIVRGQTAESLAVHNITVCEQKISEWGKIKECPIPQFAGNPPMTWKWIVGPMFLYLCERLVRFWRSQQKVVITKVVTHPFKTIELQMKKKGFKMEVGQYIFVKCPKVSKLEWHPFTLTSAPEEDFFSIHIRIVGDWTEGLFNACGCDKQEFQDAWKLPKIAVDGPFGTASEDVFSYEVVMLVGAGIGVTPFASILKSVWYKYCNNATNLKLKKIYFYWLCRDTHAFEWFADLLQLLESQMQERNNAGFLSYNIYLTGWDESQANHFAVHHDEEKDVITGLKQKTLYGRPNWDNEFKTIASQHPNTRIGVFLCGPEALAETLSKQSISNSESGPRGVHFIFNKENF
In test [9] the target is NADPH oxidase 4 (Homo sapiens) (UniProt Q9NPH5). In words: compounds shifting NOX4 Amplex Red fluorescence – cell-based, HEK293-NOX4, tetracycline-induced, NOX inhibitor project, primary screen (AID 1160). To be noted: HEK293-NOX4, Amplex Red H2O2 fluorescence, 45 min; higher = more signal, called active from +8 up or from −8 down.
Chain of NADPH oxidase 4 (Homo sapiens) (Q9NPH5 whole entry, looked up): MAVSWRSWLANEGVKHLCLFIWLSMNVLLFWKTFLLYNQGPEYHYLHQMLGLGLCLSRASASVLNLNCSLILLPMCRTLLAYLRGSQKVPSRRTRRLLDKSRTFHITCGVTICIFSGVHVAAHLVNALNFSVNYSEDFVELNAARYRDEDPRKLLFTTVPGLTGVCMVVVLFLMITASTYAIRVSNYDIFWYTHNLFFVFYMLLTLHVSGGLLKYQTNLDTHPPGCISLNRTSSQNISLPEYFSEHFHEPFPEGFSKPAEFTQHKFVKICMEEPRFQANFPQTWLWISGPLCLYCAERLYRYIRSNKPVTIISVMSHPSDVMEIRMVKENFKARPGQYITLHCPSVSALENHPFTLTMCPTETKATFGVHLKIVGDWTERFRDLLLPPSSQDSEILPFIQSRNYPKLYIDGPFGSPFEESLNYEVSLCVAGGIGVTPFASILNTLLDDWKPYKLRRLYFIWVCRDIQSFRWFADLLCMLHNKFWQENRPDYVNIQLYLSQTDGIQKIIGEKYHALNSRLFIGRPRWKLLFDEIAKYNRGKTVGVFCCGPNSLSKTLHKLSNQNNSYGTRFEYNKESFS
Test [10] has as its target NADPH oxidase 5 (Homo sapiens) (UniProt Q96PH1). In words: compounds shifting NOX5 Amplex Red fluorescence – cell-based, HEK293-NOX5, NOX inhibitor project, primary screen (AID 1161). The note with it: HEK293-NOX5, ionomycin, 45 min, higher = more signal.
A short description of test [11]: compound effects on lung adenocarcinoma cell viability – A549, calcein-AM fluorescence, 48 h, basal, profiling panel (AID 1162). Further: test concentration not given here. The note with it: higher = more signal.
Test [12] is described as follows: compound effects on differentiated 3T3-L1 adipocyte viability – cell-based, 3T3-L1 adipocytes, calcein-AM fluorescence, 48 h, basal, profiling panel (AID 1163). Further: test concentration not given here. To be noted: 3T3-L1 adipocytes viability, higher = more signal.
A short description of test [13]: compound effects on hepatocellular carcinoma cell viability – HepG2, calcein-AM fluorescence, 48 h, basal, profiling panel (AID 1164). Further: test concentration not given here. The note with it: higher = more signal.
A short description of test [14]: compound effects on multiple myeloma cell viability – MM1S, calcein-AM fluorescence, 48 h, basal, profiling panel (AID 1165).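 Further: viability of MM1S multiple myeloma cells under basal unstimulated conditions; test concentration not given here.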 The note with it: higher = more signal.
Test [15] in a line: calcein-AM signal in unstimulated myeloma cells – cell-based, calcein-AM fluorescence, 48 h, PK04 Diversity Set, profiling panel (AID 1166).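 Further: cells grown under basal conditions without added stimulus; test concentration not given here.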 To be noted: RPMI8226 myeloma viability, higher = more signal.
Test [16] in a line: JC-1 mitochondrial signal, unstimulated HepG2 cells – cell-based, JC-1 fluorescence, 24 h, 100 nL compound, profiling panel (AID 1167). Further: test concentration not given here. The note with it: HepG2 mitochondrial potential, higher = more signal.
A short description of test [17]: JC-1 mitochondrial signal, unstimulated adipocytes – cell-based, JC-1 fluorescence, 3T3-L1 adipocytes, 24 h, 100 nL compound, profiling panel (AID 1168). Further: test concentration not given here. To be noted: JC-1 mitochondrial fluorescence, higher = more signal, called active from +8 up or from −8 down.
The nature of test [18]: JC-1 mitochondrial signal, unstimulated myeloma cells – cell-based, JC-1 fluorescence, RPMI8226, 24 h, 100 nL compound, profiling panel (AID 1169). Further: test concentration not given here. To be noted: JC-1 mitochondrial potential fluorescence, higher = more signal.
A short description of test [19]: JC-1 mitochondrial signal, unstimulated MM1S myeloma – cell-based, JC-1 fluorescence, 24 h, 100 nL compound, profiling panel (AID 1170). Further: test concentration not given here. The note with it: MM1S mitochondrial potential, higher = more signal.
A short description of test [20]: resazurin metabolic signal in A549 cells – cell-based, resazurin fluorescence, 24 h, PK04 Diversity Set, profiling panel (AID 1171). Further: test concentration not given here. The note with it: A549 viability, higher = more signal, called active from +8 up or from −8 down. (The colour change of resazurin is a common sign of viable cells or microbes.)

Chain of NADPH oxidase 5 (Homo sapiens) (Q96PH1 whole entry, looked up): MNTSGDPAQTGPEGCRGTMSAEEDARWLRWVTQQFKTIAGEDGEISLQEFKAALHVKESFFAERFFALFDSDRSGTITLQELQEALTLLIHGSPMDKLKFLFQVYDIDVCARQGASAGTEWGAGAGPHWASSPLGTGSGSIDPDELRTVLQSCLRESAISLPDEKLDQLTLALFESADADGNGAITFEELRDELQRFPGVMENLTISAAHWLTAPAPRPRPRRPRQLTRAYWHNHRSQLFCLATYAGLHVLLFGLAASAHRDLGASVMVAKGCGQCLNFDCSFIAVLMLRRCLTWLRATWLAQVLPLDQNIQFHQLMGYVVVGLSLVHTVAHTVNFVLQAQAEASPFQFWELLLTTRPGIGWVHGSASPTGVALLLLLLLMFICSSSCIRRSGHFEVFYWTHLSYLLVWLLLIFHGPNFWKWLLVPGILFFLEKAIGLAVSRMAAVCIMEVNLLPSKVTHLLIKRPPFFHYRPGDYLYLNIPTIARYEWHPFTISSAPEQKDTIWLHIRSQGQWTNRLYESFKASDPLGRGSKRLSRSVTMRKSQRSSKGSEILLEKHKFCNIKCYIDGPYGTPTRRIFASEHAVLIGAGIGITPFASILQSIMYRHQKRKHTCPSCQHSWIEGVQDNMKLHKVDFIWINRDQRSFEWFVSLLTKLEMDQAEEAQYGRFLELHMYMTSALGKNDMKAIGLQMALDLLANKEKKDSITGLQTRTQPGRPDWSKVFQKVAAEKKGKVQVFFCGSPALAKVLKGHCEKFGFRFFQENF

Regarding `[N-]=[N+]=Nc1ccccc1[C@@H]1OC(c2ccc(OCCCO)cc2)=N[C@]1(CCS(=O)(=O)c1ccccc1)C(N)=O`, the z-score in test [1] was 0.307 (inactive); in test [3], 29.1 (active); in test [4], 26.1 (active); in test [5], 1.26 (inactive); in test [6], 5.2 (inactive); in test [7] it was 0.0742. The z-score in test [8] is -1.8 (inactive); in test [9], 2.14 (inactive); in [10], 0.903; in test [11], -0.811; in test [12], -0.267; in test [13], -0.554. For the same compound, the z-score in test [14] is -0.648; in test [15] it was 0.0806; in [16], -2.73; in [17], -1.91 (inactive); in test [18], -0.0842; in test [19] it was -0.305. In addition, in [20], the z-score is 0.404 (inactive). This compound displayed a composite z-score in test [2] of 0.572.
Take `CCCC[C@@H]1C[C@H]1[C@@H](NC(=O)C(C)(C)C)c1ccc(C(F)(F)F)cc1`: the z-score in [1] was -2.06 (inactive); in [3], 5.74 (inactive); in test [4], 0.367 (inactive); in [5] it was 1.01 (inactive); in test [6], -1.37 (inactive); in test [7] it was 2.6. Further, the z-score was -4.58 (inactive) in [8]; -4.44 (inactive) in test [9]; -5.62 in test [10]; -1.63 in [11]; 0.434 in [12]; -1.6 in test [13]. Also, the z-score in test [14] is -2.43; in [15] it was -3.05; in [16], -0.754; in test [17], -1.64 (inactive); in [18], -0.204; in test [19], -1.8. Moreover, the z-score in [20] is 0.419 (inactive). This compound registered a composite z-score in test [2] of 0.718.
For the compound `C=C[C@H](C)[C@@H](OC(=O)Nc1ccc(OC)cc1)c1ccc(O)c2ccccc12`, the z-score in test [1] was -0.368 (inactive); in test [3] it was 3.54 (inactive); in [4] it was 0.265 (inactive); in [5] it was -0.122 (inactive); in [6], 0.132 (inactive); in test [7], -0.751. For the same compound, the z-score in test [8] was -5.53 (inactive); in test [9] it was -1.89 (inactive); in [10] it was -0.55; in test [11], -1.17; in test [12], 0.323; in test [13], -1.54. The z-score is -2.78 in [14]; -4.12 in test [15]; -3.42 in test [16]; -1.19 (inactive) in test [17]; -1.01 in [18]; -1.94 in test [19]. Further, the z-score in [20] is -1.12 (inactive). This compound also came in with a composite z-score in [2] of 0.0903.
With `C#C[C@H](O[Si](C#Cc1ccc(Oc2ccccc2)cc1)(C(C)C)C(C)C)c1ccccc1`, the z-score was -0.425 (inactive) in test [1]; 0.353 (inactive) in [3]; 0.787 (inactive) in test [4]; -2.03 (inactive) in test [5]; -0.206 (inactive) in test [6]; -0.305 in [7]. Further, the z-score in test [8] was -1.03 (inactive); in [9], -2.59 (inactive); in test [10] it was -3.04; in test [11] it was -2.21; in [12] it was -1.19; in test [13] it was -1.48. For the same compound, the z-score in test [14] is -3.02; in test [15], -4.16; in test [16], -3.3; in test [17], -0.805 (inactive); in test [18], -0.836; in test [19], -1.34. Besides, in test [20], the z-score is -1.3 (inactive). The compound also showed a composite z-score in [2] of -0.104.

The record behind these values is PubChem BioAssay.
